ELG1 repair inh – qHTS screen for small molecules that inhibit ELG1-dependent DNA repair in human embryonic kidney (HEK293T) cells expressing luciferase-tagged ELG1; HEK293T ELG1-luciferase reporter, luminescence, 16 h; DNA damage induced by 5-fluorouridine; Potency, µM (doses to about 46.1 µM), hits mostly inhibitors; 2.3% of 330,000 active; AID 504467, 2011; further: nearly all actives have a fitted effect of over 55% in size
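Reporter activity after DNA damage by 5-fluorouridine is monitored. Compound-treated cells incubate 16 hr at 37 °C, then ONE-Glo is added for 30 min before luminescence reading.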
KB-3-1 tox – qHTS assay for MDR1-selective chemotherapeutics: Primary screen using the parental adenocarcinoma cell KB-3-1. 1.4% of 400,000 active. KB-3-1 viability, CellTiter-Glo ATP luminescence, 72 h. Potency, µM (doses to about 46.1 µM), hits mostly cytotoxic; further: nearly all actives have a fitted effect of over 60% in size
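Multi-concentration cytotoxicity screen in KB-3-1 cells grown in DMEM lacking phenol red with 10% FBS. After 72 h at 37 °C with compound, ATP-dependent luminescence was recorded.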
KB-V1 MDR tox – qHTS assay for MDR1-selective chemotherapeutics: Primary screen using the drug-selected MDR subline cells KB-V1; 3.4% of 400,000 active; KB-V1 MDR cells viability, CellTiter-Glo, 72 h; Potency, µM (highest dose often 46.1 µM), usual class: cytotoxic; further: nearly all actives have a fitted effect of over 60% in size
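KB-V1, DMEM (no phenol red) + 10% FBS; cpd pin-transferred, titration series; 72 h, 37 degrees C; CellTiter-Glo, luminescence. Data normalized, curve-fit.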
MCF10A rereplic – A quantitative high throughput screen for small molecules that induce DNA re-replication in MCF 10a normal breast cells. MCF 10A DNA re-replication, Hoechst nuclear intensity, 48 h. Potency, µM (highest dose often 46.1 µM), actives largely listed as activators. 2.9% of 350,000 active. AID 624296, 2012; further: nearly all actives have a fitted effect of over 50% in size
SW480 rereplic – A quantitative high throughput screen for small molecules that induce DNA re-replication in SW480 colon adenocarcinoma cells | SW480 DNA re-replication, Hoechst DNA content imaging, 48 h | Potency, µM (highest dose often 46.1 µM), most hits filed as activators | 1.8% of 340,000 active | AID 624297, 2012; further: nearly all actives have a fitted effect of over 55% in size
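Hoechst fluorescence of nuclei (405 nm excitation, 500-530 nm emission) measured by plate-scanning imager after 48 hr compound exposure at 37 C; re-replication scored as increased number of nuclei with elevated intensity.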
Large screens that a line does not name were inactive. Hits are enriched below; roughly 8.2% of the tested compounds scored in any of these assays. The call rests on the fitted dose curve; in most records, active means well fitted curve in the direction sought with a large enough effect; inconclusive means small, poorly fitted or top-dose-only effect, or another doubt; inactive means no such curve, though single readings can be large; an effect the other way counts as inactive or inconclusive.

CC(C)OC(=O)c1cc2c(ccn2C)n1CC(=O)N(Cc1ccccc1)c1ccc(F)cc1	MCF10A rereplic 6.51µM, SW480 rereplic inconclusive
Cc1ccc2nc3c(cc(C(=O)NC4CCCCC4)c(=N)n3C3CCCCC3)c(=O)n2c1	KB-3-1 tox inconclusive, KB-V1 MDR tox inconclusive, MCF10A rereplic inconclusive, SW480 rereplic 18µM
Cc1ccccc1OCC(=O)Nc1ccc(S(=O)(=O)Nc2ncccn2)cc1	none (no result: ELG1 repair inh, MCF10A rereplic, SW480 rereplic)
CCCOc1ccc(C2CC(=O)Nc3c2c(C)nn3-c2nncc(-c3cccc(OC)c3)n2)cc1OC (stereo not drawn)	none (no result: ELG1 repair inh, MCF10A rereplic, SW480 rereplic)
CN(C)c1ccc(C=NCC2COc3ccccc3O2)cc1 (stereo not drawn)	KB-V1 MDR tox inconclusive
Cc1ccc(C)c(S(=O)(=O)N2CCCOC2CNC(=O)C(=O)NCCc2ccccc2)c1 (stereo not drawn)	KB-V1 MDR tox inconclusive, MCF10A rereplic inconclusive, SW480 rereplic inconclusive
Cc1ccccc1N/N=C/c1sc(=O)n(Cc2cccc(C(=O)O)c2)c1Cl	MCF10A rereplic inconclusive
CC(=O)Oc1cccc(N2C(=O)c3cccc4c([N+](=O)[O-])ccc(c34)C2=O)c1	MCF10A rereplic 21µM, SW480 rereplic inconclusive
Cc1nn(-c2ccccc2)c(C)c1NC(=O)COC(=O)c1cccc(OC(F)F)c1	none
CSc1ccc(/C=C/c2ccc3cccc(O)c3n2)cc1	ELG1 repair inh inconclusive, KB-V1 MDR tox inconclusive, MCF10A rereplic 21µM
Cc1ccc2nc3n(c(=O)c2c1)-c1ccccc1C(=O)NC3Cc1ccccc1 (stereo not drawn)	none (no result: KB-3-1 tox, KB-V1 MDR tox, MCF10A rereplic, SW480 rereplic)
CCC(C)OC(=O)/C(C#N)=C/c1ccc(-c2ccc(Br)cc2)o1 (stereo not drawn)	none (no result: ELG1 repair inh, MCF10A rereplic, SW480 rereplic)
Cc1ccc2c(c1)S/C(=C\c1cccc[n+]1C)N2CCO	ELG1 repair inh inconclusive, KB-3-1 tox inconclusive, KB-V1 MDR tox inconclusive
O=C1C2C(C(=O)N1CCN1CCN(Cc3ccc([N+](=O)[O-])cc3)CC1)[C@H]1C=C[C@@H]2C1 (stereo partly drawn)	ELG1 repair inh 16.4µM
Cc1cccc(C)c1NC(=O)CCc1nnc2ccc(N3CCCC3)nn12	KB-3-1 tox inconclusive
C=CCn1c(SCC(=O)NCc2ccc3c(c2)OCO3)nc2scc(-c3ccc(F)cc3)c2c1=O	ELG1 repair inh 15µM
CCOC(=O)c1c(NC(=O)C2=C(C)NC(=S)NC2c2ccc(CC)cc2)sc(C)c1C (stereo not drawn)	ELG1 repair inh 6.5µM, SW480 rereplic inconclusive (no result: KB-3-1 tox, KB-V1 MDR tox)
CCC(CC)C(=O)c1c[nH]c(C(=O)O)c1	SW480 rereplic inconclusive
Cc1csc(NC(=O)c2ccc(OCC3CCCO3)cc2)n1 (stereo not drawn)	ELG1 repair inh inconclusive, KB-V1 MDR tox 13µM
Cc1ccc(S(=O)(=O)Nc2cccc(Cl)c2)cc1NC(=O)c1cccnc1	MCF10A rereplic inconclusive, SW480 rereplic inconclusive
Cc1ccc(CCNC(=O)c2cn(C)c3ccc(S(=O)(=O)N4CCCCC4)cc3c2=O)cc1	KB-3-1 tox inconclusive (no result: ELG1 repair inh, MCF10A rereplic, SW480 rereplic)
Cc1c(C(=O)Nc2ccc(-c3nnc4n3CCCCC4)cc2)oc2c1ccc1ccccc12	ELG1 repair inh 16µM, KB-3-1 tox inconclusive, KB-V1 MDR tox inconclusive, MCF10A rereplic inconclusive, SW480 rereplic inconclusive
CN(C)c1cc(-c2ccc(Cl)cc2Cl)oc(=O)c1Cl	ELG1 repair inh inconclusive, KB-3-1 tox inconclusive, KB-V1 MDR tox inconclusive, SW480 rereplic inconclusive
O=C(Oc1c(CN2CCOCC2)cc(Cl)c2cccnc12)c1cccs1	ELG1 repair inh inconclusive, KB-3-1 tox inconclusive, KB-V1 MDR tox inconclusive, MCF10A rereplic inconclusive, SW480 rereplic 8.2µM
O=C(O)C1CCCN(S(=O)(=O)c2ccccc2[N+](=O)[O-])C1 (stereo not drawn)	KB-V1 MDR tox inconclusive
Cc1ccc(-n2ncc3c(NNC(=O)c4ccco4)ncnc32)cc1C	ELG1 repair inh inconclusive
COc1ccc(C(=O)Nc2sc(C)c(-c3ccccc3)c2C#N)cc1OC	ELG1 repair inh 26µM, KB-V1 MDR tox inconclusive, MCF10A rereplic inconclusive
COc1ccc(NC(=O)N(C2CCCCC2)C(C)c2ccco2)c(OC)c1 (stereo not drawn)	KB-V1 MDR tox inconclusive, MCF10A rereplic inconclusive
CCCn1c(=N)n(CC(=O)c2ccc([N+](=O)[O-])cc2)c2ccccc21	KB-3-1 tox inconclusive, KB-V1 MDR tox inconclusive, MCF10A rereplic 15µM
O=C(NC1CCCCC1)C(c1cccnc1)N(C(=O)CCl)c1cccc(Cl)c1 (stereo not drawn)	ELG1 repair inh 21µM, KB-3-1 tox 23µM, KB-V1 MDR tox 21µM, MCF10A rereplic 13µM, SW480 rereplic 4.1µM
COc1ccc(NC(=O)CC(=O)Nc2ccc(OC)cc2OC)c(OC)c1	KB-V1 MDR tox 21µM
O=C(N/N=C/c1ccc(N2CCOCC2)c([N+](=O)[O-])c1)c1ccc(F)cc1	ELG1 repair inh inconclusive
O=C(NCCc1ccccc1F)C1CC(=O)N(c2cccc(C(F)(F)F)c2)C1 (stereo not drawn)	KB-V1 MDR tox 13µM (no result: ELG1 repair inh)
C[C@@H](C[C@@H](O)[C@H](O)C(C)(C)O)[C@@H]1CC[C@]2(C)C3=CC[C@H]4C(C)(C)C(=O)CC[C@]4(C)[C@H]3CC[C@@]12C	KB-3-1 tox inconclusive, KB-V1 MDR tox inconclusive, MCF10A rereplic inconclusive
CC(=O)c1ccc(N/N=C(/C(N)=O)C2=NC(C)(C)Cc3ccccc32)cc1	ELG1 repair inh 20.6µM, KB-V1 MDR tox 11.6µM, MCF10A rereplic inconclusive, SW480 rereplic inconclusive
OC1CCN(c2c3c(nc4cc(-c5ccc(Cl)cc5)nn24)CCC3)CC1	ELG1 repair inh 18µM, KB-V1 MDR tox inconclusive
CCC1CCC/C1=N\NC(=O)c1ccoc1C (stereo not drawn)	ELG1 repair inh inconclusive
Cc1nc2ccccn2c1C(=O)N/N=C/c1ccc2c(c1)OCO2	ELG1 repair inh inconclusive, KB-3-1 tox inconclusive, KB-V1 MDR tox 18µM, MCF10A rereplic inconclusive, SW480 rereplic inconclusive
CCOC(=O)c1ccc(NC(=O)CCc2c(C)nc3nc[nH]n3c2=O)cc1	none (no result: ELG1 repair inh, MCF10A rereplic, SW480 rereplic)
O=C(CCc1ccc(S(=O)(=O)N2CCOCC2)cc1)Nc1ccc(F)c(F)c1F	none
Cc1ccc(-c2nc(-c3cccnc3)sc2CC(=O)Nc2ccc3nc(C)sc3c2)cc1	ELG1 repair inh 18µM, SW480 rereplic inconclusive
CCOc1ccc(/C=N/NC(=S)NC2CC3CC2C2C=CCC32)cc1 (stereo not drawn)	ELG1 repair inh inconclusive, MCF10A rereplic 6.5µM
CCOc1cc(N2CCOCC2)c(OCC)cc1NC(=O)c1ccc(OCc2c(C)noc2C)c(OC)c1	ELG1 repair inh 5.8µM, KB-V1 MDR tox inconclusive
Cc1ccc2c(c1)C(=O)C(=O)N2CC1COc2ccccc2O1 (stereo not drawn)	KB-3-1 tox inconclusive, KB-V1 MDR tox 21µM, MCF10A rereplic inconclusive, SW480 rereplic 23µM
O=C(Nc1cccc(Cl)c1Cl)c1csc([C@@H]2O[C@H](CO)[C@H](O)[C@H](O)[C@H]2O)n1	KB-V1 MDR tox inconclusive (no result: ELG1 repair inh, MCF10A rereplic, SW480 rereplic)
O=C(COc1ccc2ccccc2c1)Nc1ccc(Br)cc1C(=O)O	KB-3-1 tox inconclusive, MCF10A rereplic 9.2µM
CCOc1ccccc1NC(=O)CSc1nc2c(oc3ccccc32)c(=O)n1C(C)C	none (no result: ELG1 repair inh, MCF10A rereplic, SW480 rereplic)

Screens: PubChem BioAssay, National Center for Advancing Translational Sciences (NCATS)
